Source: PubChem
Most compounds without a hit are left out; they make up all but 18% or so of the library.
DT40 TDP1 CPT: qHTS for Inhibitors of human tyrosyl-DNA phosphodiesterase 1 (TDP1): qHTS in cells in presence of CPT; chicken DT40 Tdp1-/-;hTDP1 cells + 20 nM CPT, ATP luminescence, 48 h; Potency, µM (titrated, usually from 46.2 µM), for inactives: at the highest dose activity change, negative = growth inhibition, usual class: inhibitors; 420,000 compounds, 12% hits; also: potency is read from the fitted curve at half-maximal effect; % is scaled to controls: 0 for no effect and ±100 for the full control effect; nearly all actives have a fitted effect of over 55% in size
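Chicken DT40 Tdp1-/- cells stably complemented with human TDP1 were seeded at 400 cells/well in medium containing 20 nM camptothecin, exposed to pin-transferred compounds, and grown at 37 °C for at least 48 hr. Viability was read as ATP luminescence.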
TDP1 block: qHTS Assay for Inhibitors of Tyrosyl-DNA Phosphodiesterase (TDP1); Potency, µM (series often up to 130 µM), inactives show at the top dose activity change, negative = inhibition, hits mostly inhibitors; recombinant TDP1, AlphaScreen DNA substrate cleavage; 350,000 compounds, 0.28% hits; AID 485290, 2010; also: potency is read from the fitted curve at half-maximal effect; % is scaled to controls: 0 for no effect and ±100 for the full control effect; nearly all actives have a fitted effect of over 40% in size
Target sequence (Q9NUW8 whole entry, looked up): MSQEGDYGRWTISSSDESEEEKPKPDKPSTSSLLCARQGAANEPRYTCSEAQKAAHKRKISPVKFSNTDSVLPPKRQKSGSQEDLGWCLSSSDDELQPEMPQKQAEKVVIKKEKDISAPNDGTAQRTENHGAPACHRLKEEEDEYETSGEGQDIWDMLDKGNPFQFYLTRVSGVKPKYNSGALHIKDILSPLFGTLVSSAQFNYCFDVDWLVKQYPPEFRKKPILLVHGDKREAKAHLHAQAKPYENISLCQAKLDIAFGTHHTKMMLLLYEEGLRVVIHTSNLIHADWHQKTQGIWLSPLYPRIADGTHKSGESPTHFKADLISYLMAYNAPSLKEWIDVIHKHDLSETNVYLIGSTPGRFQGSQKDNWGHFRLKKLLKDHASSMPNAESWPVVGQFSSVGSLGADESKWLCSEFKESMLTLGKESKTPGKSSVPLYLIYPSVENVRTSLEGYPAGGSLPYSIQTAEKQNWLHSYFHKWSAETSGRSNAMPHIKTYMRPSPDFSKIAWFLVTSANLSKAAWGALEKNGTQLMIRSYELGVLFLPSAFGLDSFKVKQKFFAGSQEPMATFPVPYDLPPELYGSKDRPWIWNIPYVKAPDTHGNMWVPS
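Here, a 5' biotin and 3' phosphotyrosine-FITC DNA oligonucleotide reports Tdp1 activity: intact substrate bridges AlphaScreen beads, while cleavage leaves a 3' phosphate and drops signal. All incubations at room temperature.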
DT40 TDP1 no CPT: qHTS for Inhibitors of human tyrosyl-DNA phosphodiesterase 1 (TDP1): qHTS in cells in absence of CPT. Potency, µM (top dose mostly 46.2 µM), inactives show at the highest dose activity change, negative = growth inhibition, hits mostly inhibitors. DT40 Tdp1-/- hTDP1 cells, no CPT, ATP luminescence, 48 h. AID 686978, 2013. 420,000 compounds, 15% hits; also: potency is read from the fitted curve at half-maximal effect; % is scaled to controls: 0 for no effect and ±100 for the full control effect; nearly all actives have a fitted effect of over 55% in size
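Camptothecin absent (DMSO only). Human TDP1-complemented DT40 knockout cells, 400 cells/well, 37 °C for minimum 48 hr; ATP measured via CellTiter-Glo, 30 min dark incubation, luminescence.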
IL1B secr inh: qHTS for Inhibitors of Inflammasome Signaling: IL-1-beta AlphaLISA Primary Screen. activity change, % at 57.5 µM. THP-1 LPS/ATP IL-1B secretion, AlphaLISA, 16 h; stronger effect = lower value. 360,000 compounds, 4.7% hits; in the data active = activity change below about -50%; inconclusive = mostly about -30% to -49%; also: % is scaled to controls: 0 for no effect and ±100 for the full control effect
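THP-1 cells pretreated 1 hr with compounds (up to 57.5 uM final), then stimulated with LPS (250 ng/mL final) plus ATP (1.25 mM final); secreted IL-1B measured by AlphaLISA after 16 hr, decreased signal indicating inhibition.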
TGFb inhibitor: qHTS for Inhibitors of TGF-b; HepG2 CAGA-GFP TGF-b/SMAD3 reporter, GFP fluorescence, 18 h; TGF-beta stimulated, 500 pg/mL final; Potency, µM (top dose mostly 46.1 µM), without a hit: top-dose activity, negative = inhibition, hits mostly inhibitors; 410,000 compounds, 1.2% hits; also: potency is read from the fitted curve at half-maximal effect; % is scaled to controls: 0 for no effect and ±100 for the full control effect; nearly all actives have a fitted effect of over 65% in size
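HEPG2 CAGA-GFP cells (1000/well, DMEM with 1% FBS) were pre-incubated 2 h at 37 degrees C, given compound by pin tool, then stimulated with TGF-beta at 500 pg/mL final for 18 h before per-cell GFP fluorescence imaging.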
HepG2 viability: qHTS for Inhibitors of TGF-b: Cytotox Counterscreen | Potency, µM (titrated, usually from 46.1 µM), without a hit: top-dose activity change, negative = cytotoxicity, usual class: cytotoxic | 410,000 compounds, 0.76% hits | AID 588856, 2011 | HepG2 CAGA-GFP viability, ATP luminescence, 18 h; also: potency is read from the fitted curve at half-maximal effect
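CellTiter-Glo luminescence gave cytotoxicity after 18 hours at 37 degrees C. The cells were HepG2 CAGA-GFP in 1% FBS DMEM, stimulated with 500 pg/mL TGF-beta after compound addition. %Activity was normalised to no-cell wells (complete cell-killing) and DMSO (no toxicity), and curves were fitted and classified.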
* hit, by the source's call; u = inconclusive; x = no result shown; [ ] = dose if it differs, or a comment. Unless noted, calls follow the shape of the dose curve; as a rule, active = well fitted curve in the direction sought with a large enough effect; inconclusive = small, poorly fitted or top-dose-only effect, or another doubt; inactive = no such curve, though single readings can be large; an effect the other way counts as inactive or inconclusive.

SMILES | DT40 TDP1 CPT | TDP1 block | DT40 TDP1 no CPT | IL1B secr inh | TGFb inhibitor | HepG2 viability
CCOc1ccc(-c2cc(NC(=O)c3ccccc3)c(C(=O)OC)s2)cc1 | u | 5% | 12µM* | x | u | -11%
Cc1cc(C)cc(NC(=O)Nc2ccc(N3CCCCC3)cc2)c1 | u | 8% | u | -7 | u | -52%
CC1C(=O)N(C)C(=O)c2nc[nH]c21 (stereo unspecified) | x | 6%[56.1 µM] | x | x | x | x
CCOc1ccccc1N(CC(=O)Nc1ccc(OC)cc1)S(=O)(=O)c1ccccc1 | u | x | u | 10 | -11% | -23%
Cc1ccc(CSc2nc3cccnc3n2Cc2ccc(C(=O)NCCc3ccccc3)cc2)cc1 | -15% | 1% | -7% | x | 2% | -1%
CCCNC(=O)c1cc2n(n1)CCCN(Cc1ccc(C)cc1)C2=O | -17% | 4% | -12% | x | 0% | 2%
NS(=O)(=O)c1ccc(CCNC(=O)c2ccc(Cl)s2)cc1 | -5% | 3% | -10% | 5 | -19% | -4%
COc1cc(C(=O)Nc2ccc(S(=O)(=O)NC(C)(C)C)cc2)cc(OC)c1OC | -28% | 1% | u | -8 | 21% | -1%
Cc1cc2oc(=O)cc(CN(C)Cc3ccccc3)c2cc1C | u | x | u | 26 | -45% | -4%
CCCCC[C@H](O)/C=C/[C@@H]1[C@@H](C/C=C\CCCC(=O)OC)[C@@H](O)C[C@H]1O | -28% | 50µM* | u | -23 | -2% | -9%
COc1ccc(C)cc1S(=O)(=O)N(CC(=O)Nc1cccc([N+](=O)[O-])c1)c1ccc(C)c(C)c1 | 16µM* | 4% | u | -3 | 6% | 4%
COc1ccc(N2CCN(C(=O)[C@H](C)N3C(=O)C4CC=CCC4C3=O)CC2)cc1 (stereo partly specified) | -8% | 2% | -6% | -2 | 10% | -9%
O=S(=O)(NCc1cccnc1)c1ccc(Cl)c(Cl)c1 | -25% | 3% | -17% | 14 | 0% | -3%
N#CC(C#N)=NNc1ccc2cn[nH]c2c1 | 4.1µM* | x | 4.6µM* | -86* | u | -28%
Nc1nccc(/C=C/c2c(F)cccc2Cl)n1 | -3% | 3% | -5% | -85* | -27% | -1%
O=C(CCNC(=O)c1ccccc1Cl)Nc1ccc(Cl)c(C(F)(F)F)c1 | u | 3% | 23µM* | -1 | u | -27%
Nc1ccn(CCCNCC(c2ccccc2)c2ccccc2)c(=O)n1 | 1% | x | -26% | -4 | -17% | -14%
COc1ccc(C)cc1NC(=O)c1ccc2c(=O)n3c(nc2c1)CCCCC3 | 15µM* | 1% | u | 9 | 14% | -2%
NC[C@H]1O[C@H](O[C@H]2[C@H](O[C@@H]3O[C@H](CO)[C@@H](O)[C@H]3O)C(O)[C@H](N)C[C@@H]2N)[C@H](N)[C@@H](O)[C@@H]1O (stereo partly specified) | -15%[21.1 µM] | x | -9%[21.1 µM] | x | x | x
CCN(CC)S(=O)(=O)c1ccc(N2CCOCC2)c(NC(=O)CNCCc2ccccc2)c1 | 18µM* | 0% | 18µM* | -5 | -29% | -23%
CN1CCN(c2ccc(NC(=O)c3ccc(Br)o3)cc2)CC1 | -2% | 4% | 12% | -22 | -1% | -13%
Cc1cc(O)c(C(c2ccccc2)N2CCN(c3ccccc3)CC2)c(=O)n1Cc1ccco1 (stereo unspecified) | u | 8% | -1% | x | -2% | -16%
O=C(N/N=C/c1ccc(OC(=O)c2ccco2)cc1)c1ccc[n+]([O-])c1 | -7% | x | -1% | 0 | -5% | 0%
C[C@@H]1CN([C@H](C)CO)S(=O)(=O)c2ccc(C#CC3CCCC3)cc2O[C@H]1CN(C)C(=O)Cc1ccccc1 | 5.8µM* | x | 5.8µM* | -81* | u | 16µM*
COc1ccc(/C=N/NC(=O)c2ccc(NC(=O)c3ccccc3Br)cc2)cc1 | u | -3% | u | -56* | -2% | -13%
SMILES | DT40 TDP1 CPT | TDP1 block | DT40 TDP1 no CPT | IL1B secr inh | TGFb inhibitor | HepG2 viability
COC(=O)C(CC(C)C)NS(=O)(=O)c1ccccc1Br (stereo unspecified) | x | -10% | x | x | u | -25%
O=C(N/N=C/c1c(O)ccc2ccccc12)c1cccc(C(F)(F)F)c1 | 0.65µM* | 11% | 1µM* | 23 | u | -34%
CN(C)c1ccc(/C=N/n2c(C3CCCCC3)n[nH]c2=S)cc1 | u | x | 16µM* | -62* | -21% | -20%
CC(=O)Nc1ccc(NC(=O)c2ncoc2-c2ccco2)cc1 | 5% | -1% | u | x | -10% | -13%
COc1ccc(O)c(CN2CCC(n3nccc3NC(=O)c3ccccc3Cl)CC2)c1 | u | 8% | u | -14 | 5% | -3%
O=C1C(=Cc2ccc(Br)o2)C(=O)c2ccccc21 | 23µM* | u | u | 6 | 4% | -16%
CCCCN(C)C(=O)c1ccc(Nc2nc(C(N)Cc3ccccc3)cs2)nc1 (stereo unspecified) | 23µM* | x | 15µM* | -7 | u | -94%
COc1ccc(C)cc1NC(=O)C(=O)c1cn(CC(=O)N2CCCC2)c2ccccc12 | u | 5% | 18µM* | 0 | -9% | 16%
COc1ccc(CNC(=O)CN(Cc2ccccc2)C(=O)CCC(=O)Nc2ccccn2)cc1 | -3% | 15% | -25% | 2 | -1% | 5%
CC1(C(=O)Nc2ccc(F)c(Cl)c2)Cc2c(-c3ccc(C(N)=O)cc3)ccnc2O1 (stereo unspecified) | 21µM* | x | 18µM* | -79* | -21% | -2%
COc1ccccc1-c1nc2n(n1)C(c1ccccc1Cl)C(C(=O)Nc1cccnc1)=C(C)N2 (stereo unspecified) | u | x | 21µM* | x | 1% | 1%
COc1ccc(CN2C[C@H](Sc3nc4ccccc4[nH]3)C[C@H]2C(=O)N(C)C)c2ccccc12 | 10%[9.04 µM] | x | -16% | x | x | x
O=C(c1c(F)c(F)c(F)c(F)c1F)N1CCN(c2cccc(C(F)(F)F)c2)CC1 | u | -5% | 18µM* | -4 | -3% | -35%
